Compound activity from PubChem BioAssay.
Hits are enriched below; roughly 1.6% of the tested compounds scored in any of these assays.
PERK inh: blocks human PERK kinase | hit rate 0.17% among 220,000 | Q9NZJ5 | inhibition, % at 5.6 µM | CHO PERK-DD fusion, SEAP luminescence translation reporter;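 active = inhibition above the mean inhibition of all tested compounds plus 3 SD, set separately per screening campaign, cut at about 2.9% in these data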;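 note: PERK kinase domain activated by AP20187 dimerizer at 100 nM; 0% = DMSO with dimerizer and 100% = rapamycin at 8.4 µM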
eIF4E 4G PPI: eIF4E/eIF4G interaction inhibition in translation initiation. P63073+Q04637. TR-FRET eIF4E-eIF4GI(517-606) binding, 2 h. inhibition, % at 21.7 µM. hit rate 0.37% among 220,000;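 active = inhibition above about 30%, limit read from the data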;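 note: 0% = full FRET control wells and 100% = background wells lacking eIF4GI fragment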
eIF4H inh: inhibitors of RNA binding by human eIF4H; inhibition, % at 35 µM; eIF4H fluorescence polarization binding assay; Q15056; hit rate 0.94% among 290,000;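 note: calls also rest on retests at 20 µM and on dose response follow-up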
PABP polyA inh: blocks human PABP binding to poly(A) RNA; hit rate 1% among 290,000; fluorescence polarization; inhibition, % at 35 µM;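 note: calls also rest on retests at 20 µM and on dose response follow-up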
Target sequence (P11940 whole entry, looked up): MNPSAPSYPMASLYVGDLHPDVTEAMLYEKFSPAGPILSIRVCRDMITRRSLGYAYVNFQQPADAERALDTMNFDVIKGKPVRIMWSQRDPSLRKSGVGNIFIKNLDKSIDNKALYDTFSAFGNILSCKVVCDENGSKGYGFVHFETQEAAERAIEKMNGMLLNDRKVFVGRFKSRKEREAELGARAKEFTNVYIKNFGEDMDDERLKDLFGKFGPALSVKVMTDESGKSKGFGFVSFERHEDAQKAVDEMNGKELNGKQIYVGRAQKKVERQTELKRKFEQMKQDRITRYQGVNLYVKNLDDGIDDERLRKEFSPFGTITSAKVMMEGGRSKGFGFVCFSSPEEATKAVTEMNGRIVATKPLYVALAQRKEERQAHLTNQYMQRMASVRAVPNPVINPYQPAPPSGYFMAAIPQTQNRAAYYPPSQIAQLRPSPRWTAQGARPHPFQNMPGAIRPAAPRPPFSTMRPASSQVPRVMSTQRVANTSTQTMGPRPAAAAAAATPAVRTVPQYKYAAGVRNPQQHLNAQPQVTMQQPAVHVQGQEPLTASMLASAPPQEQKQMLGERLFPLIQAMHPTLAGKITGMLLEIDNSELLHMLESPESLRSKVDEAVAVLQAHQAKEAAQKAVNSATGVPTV
PABP1 MLLE inh: inhibitors of microRNA-mediated deadenylation, human PABP1 MLLE binding; P11940; GST-MLLE / FITC-PAM2 fluorescence polarization; inhibition, % at 20 µM; hit rate 0.36% among 360,000; AID 588489; in the data active = inhibition above about 35%, passing the limit was not always enough;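 note: plate controls were DMSO wells with GST-MLLE for no effect and wells lacking GST-MLLE protein for full effect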
* marks the source's active call; other numbers are inactive results; ? = inconclusive; . = not tested or not shown; + = active, no number; ! = not active in a repeat; [ ] = another dose, or the depositor's remark. Unless noted, the rule behind the calls is not given here.

SMILES	PERK inh	eIF4E 4G PPI	eIF4H inh	PABP polyA inh	PABP1 MLLE inh
COc1ccc2nc(/N=C/c3c(O)n(-c4cccc(Cl)c4)c(=O)[nH]c3=O)sc2c1	2.9*	-2	?	?	-85
COc1cc(OC)cc(C(=O)NC(=S)N2C[C@H]3C[C@H](C2)c2cccc(=O)n2C3)c1	.	.	4	-5	35
O=C1c2ccccc2-c2cccc3cccc1c23	.	.	.	.	55*
COc1cccc(N2C(=O)CC(=O)NC2=O)c1	0	4	77*	76*	-15
CN1C(=O)C(C)(C2=CCCCC2)C(=O)NC1=S (centres undefined)	.	.	.	.	14
CCN1C(=O)NC(=O)/C(=C\c2ccc(N3CCOCC3)cc2OC)C1=O	2	-1	?	78*	.
CCN(CC)C(=O)c1ccc2c(c1)C1C=CCC1C(C(=O)O)N2 (centres undefined)	.	.	85*	65*	17
CNC(=O)CSP(=S)(OC)OC	.	.	.	.	40*
CC[C@@]1(O)C(=O)OCc2c1cc1n(c2=O)Cc2cc3ccccc3nc2-1	6.0*	-1	-4	6	.
O=C1c2ccccc2C(=O)N1Cc1nc2ccccc2c(=O)n1-c1ccccn1	2	31*	2	2	-8
Cc1ccc(-c2nn(Cc3ccccc3)cc2C(=O)O)cc1	2	96*	-6	5	5
COC(=O)C1=C(c2ccc3ccccc3c2)C[C@@H]2CC[C@H]1N2C(=O)NC(C)C	.	.	.	.	0
COc1cc2c(cc1O)[C@@H]1Cc3ccc(OC)c(O)c3CN1CC2	.	.	.	.	3
O=c1[nH]c(=O)n(Cc2ccco2)c(O)c1C=NCc1ccco1	1	2	10	20	13
O=c1[nH]c(=O)n(-c2ccc(F)cc2)c(O)c1C=Nc1ccccc1N1CCCC1	1	-41	64*	77*	-58
O=c1c2ccccc2nc(/C=C/c2ccc3c(c2)OCO3)n1-c1cccc(O)c1	-1	3	5	-3	-4
CCCCN1C(=O)/C(=C/C=C/c2ccco2)C(=O)NC1=S	0	17	72*	14*	-92
CN1CC[C@]23c4c5ccc(O)c4OC2[C@H](O)C=CC3[C@H]1C5 (some centres undefined)	.	.	.	.	0
Cn1c(O)c(C(c2ccncc2)c2c(O)n(C)c(=S)n(C)c2=O)c(=O)n(C)c1=S	2	4	-4	10	-2
C=C1N2CCC(CC2)C1(O)c1ccc(C)cc1 (centres undefined)	1	-1	-6	-6	-9
CCCCN1C(=O)/C(=C\c2ccco2)C(=O)N(CCc2ccccc2)C1=O	1	15	?	60*	-36
C=Cn1ccnc1P(=S)(c1ccccc1)c1nccn1C=C	1	3	+	91	0
C=CCn1c(O)c(/C=C2/C=CC=N2)c(=O)[nH]c1=O	1	0	88*	1.7*	-8
CCC(C)NC(=O)c1c(N)n(CCCOC)c2nc3ccccc3nc12 (centres undefined)	-2	15	61*	68*	8
COc1ccc2c(c1)NP(=S)(Oc1ccccc1)N2 (centres undefined)	-1	4	89*	62*	32
SMILES	PERK inh	eIF4E 4G PPI	eIF4H inh	PABP polyA inh	PABP1 MLLE inh
CN(C)C1C(=O)C(C(N)=O)=C(O)C2(O)C(=O)C3=C(O)c4c(O)cccc4C(C)(O)C3CC12 (centres undefined)	.	.	81*	56*	0
S=C=Nc1ccccn1	0	1	0	0	27
COC(=O)C1=C(c2ccc(S(C)(=O)=O)cc2)C[C@@H]2CC[C@H]1N2C(=O)NCCO	.	.	.	.	23
CN(C)[C@@H]1C(=O)C(C(N)=O)=C(O)[C@@]2(O)C(=O)C3=C(O)c4c(O)cccc4[C@@](C)(O)[C@H]3[C@H](O)[C@@H]12	0	47*	87*	1.5*	18
N=Cc1c(O)n(-c2cccc(Cl)c2)c(=O)[nH]c1=O	1	-2	0	-2	10
CSc1nc(N)c(N=Nc2ccc([As](=O)(O)O)cc2)c(=O)[nH]1	0	1	25	16	23
Cc1ccc2c(c1)NP(=S)(Oc1ccccc1)N2 (centres undefined)	.	.	.	.	37
CN(C)C(=O)Oc1ccc(-c2cn3cc(Cl)ccc3n2)cc1	-1	-43	2	10	4
COc1c(C=C2C(=O)NC(=O)NC2=O)c(CCN(C)C(=O)c2ccccc2)cc2c1OCO2	.	.	2	6	14
CCC(C)N=Cc1c(O)n(-c2ccccc2)c(=O)[nH]c1=O (centres undefined)	0	1	-5	-3	46*
CN(C)c1ccc(C=C2C(=O)NC(=S)NC2=O)cc1[N+](=O)[O-]	0	7	15	36	40*
